Assay results reported in the supplement of paper PMC13380429.

Tested on: Vero E6 infected with SARS-CoV-2
Experiment: inhibition of SARS-CoV-2 cytopathic effect; higher = more antiviral protection, active = above 15
Conditions: 48 h

Measured: inhibition of SARS-CoV-2 cytopathic effect

CCCCc1ccc(C(N)=O)nc1 [bupicomide]
inactive: 1 nM 2.98% | 8.33 nM 0.4% | 100 nM -0.52% | 833.33 nM -0.04% | 10000 nM 3.08%

O=[N+]([O-])c1ccc([As](=O)(O)O)cc1 [nitarsone]
inactive: 1 nM -0.01% | 8.33 nM 1.59% | 100 nM 0.4%

CC[C@H](C(=O)N1CCCC[C@H]1C(=O)O[C@H](CCc1ccc(OC)c(OC)c1)c1cccc(OCC(=O)NCCNC(=O)COc2cccc([C@@H](CCc3ccc(OC)c(OC)c3)OC(=O)[C@@H]3CCCCN3C(=O)[C@@H](CC)c3cc(OC)c(OC)c(OC)c3)c2)c1)c1cc(OC)c(OC)c(OC)c1
inactive: 1 nM -3.12% | 8.33 nM -1.9% | 100 nM -0.97%

N#C/C(=C\c1cn(-c2ccccc2)c2ccccc12)C(=O)O
inactive: 1 nM -0.26% | 8.33 nM -0.12% | 100 nM -0.58% | 833.33 nM 1.6% | 10000 nM -2.52%

O=[N+]([O-])c1cc([As](=O)(O)O)ccc1O [roxarsone]
inactive: 1 nM -3.44% | 8.33 nM -2.76% | 100 nM -4.83%

O=c1[nH]c(=O)c2ccccc2o1 [carsalam]
inactive: 1 nM -1.46% | 8.33 nM 0.95% | 100 nM 4.79% | 833.33 nM 0.99% | 10000 nM 4.32%

CC(C)CC(=O)N[C@H](C(=O)N[C@H](C(=O)N[C@@H](CC(C)C)[C@@H](O)CC(=O)N[C@@H](C)C(=O)N[C@@H](CC(C)C)[C@@H](O)CC(=O)O)C(C)C)C(C)C [pepstatin]
inactive: 1 nM 1.4% | 8.33 nM 0.77% | 100 nM -0.17% | 833.33 nM -1.52% | 10000 nM -4.53%
